Data taken from PubChem BioAssay (NCI).
Compounds without any hit were thinned out: in the full panel of roughly 79,000, 15% have a hit. Activity calls are given as the source filed them. Rule as the data show it: active = growth inhibition above about 70%; inactive = the rest.

Legend:
[1] = NCI Yeast Anticancer Drug Screen. Data for the rad50 strain (AID 155);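 also: 0% = growth of vehicle-only cultures of the same strain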; settings: S. cerevisiae rad50 strain growth inhibition; at 50.0 µM; hits give high values
Method in brief: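 Growth of the mutant yeast was measured after compound exposure and referenced to vehicle-treated cultures.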

[2] = NCI Yeast Anticancer Drug Screen. Data for the mec2-1 strain (AID 157); settings: S. cerevisiae mec2-1 strain, at 50.0 µM, hits give high values
Method in brief: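 Using mec2-1 yeast: add compound, measure growth, express inhibition versus vehicle-treated cultures.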

[3] = NCI Yeast Anticancer Drug Screen. Data for the sgs1 mgt1 strain (AID 161);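 also: 0% = growth of cultures given vehicle only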; settings: S. cerevisiae sgs1 mgt1 strain, at 50.0 µM, hits give high values
Method in brief: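 Percent growth inhibition was derived by comparing compound-exposed mutant yeast with vehicle-exposed cultures. The strain carries alterations in DNA damage repair.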

[4] = NCI Yeast Anticancer Drug Screen. Data for the cln2 rad14 strain (AID 165);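 also: 0% = growth equal to vehicle treated cultures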; settings: S. cerevisiae cln2 rad14 strain, at 50.0 µM, hits give high values
Method in brief: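 Yeast strain cln2 rad14, bearing defects in cell cycle control and DNA repair, serves as the test system; values reflect growth inhibition compared with vehicle.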

[5] = NCI Yeast Anticancer Drug Screen. Data for the bub3 strain (AID 167); settings: S. cerevisiae bub3 mutant strain, at 50.0 µM, hits give high values
Method in brief: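 Whole-cell yeast assay. The mutant strain was incubated with compounds, and growth inhibition was determined by comparison with vehicle-treated cells.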

[6] = NCI Yeast Anticancer Drug Screen. Data for the mlh1 rad18 strain (AID 175); settings: S. cerevisiae mlh1 rad18 strain growth inhibition; at 50.0 µM; hits give high values
Method in brief: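 Steps: expose repair-defective yeast to compound; measure growth; express inhibition against vehicle-treated controls.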

Measured: growth inhibition

NC(CS(N)(=O)=O)C(=O)O (configuration not stated)
inactive: [1] -6.3% | [2] -3.75% | [3] -1.05% | [4] -51.5% | [5] -3.2% | [6] 2.8%

COC(=O)COc1ccccc1[N+](=O)[O-]
inactive: [1] -0.15% | [2] 2.55% | [3] 0.6% | [4] 3.7% | [5] 5.25% | [6] 4.45%

CCOC(=O)c1nc(SC)sc1NC(=O)c1ccc([N+](=O)[O-])cc1
inactive: [1] -11% | [2] -24.8% | [3] -30.8% | [4] 27.1% | [5] -14.7% | [6] -21.6%

COC1OC(=O)c2ccccc21 (configuration not stated)
inactive: [1] 12.2% | [2] -16.2% | [3] -2.1% | [4] -0.7% | [5] -2.45% | [6] 12.8%

Cc1cc(NC(=O)NC(=O)c2ccccc2NC(=O)CN)ccc1Oc1ncc(Br)cn1
inactive: [1] 6% | [2] -13.8% | [3] 40.3% | [4] 11.4% | [5] 15.1% | [6] -43.5%

O=C(O)CNc1cc(-c2ccccc2)nc(NCC(=O)O)n1
inactive: [1] -53.7% | [2] -12.3% | [3] 4.45% | [4] 17.8% | [5] -29.1% | [6] 25.4%

CC(C)c1ccc(CN)cc1
inactive: [1] -23.4% | [2] -39.2% | [3] -29.8% | [4] 6.5% | [5] -36.8% | [6] -17.5%

O=NNc1ccc(-c2ccc(NN=O)cc2)cc1
inactive: [1] 19.4% | [2] 0.75% | [3] 10.8% | [4] 10.2% | [5] -10.1% | [6] 8.95%

COC(=O)NC(S(=O)(=O)O)S(=O)(=O)O
inactive: [1] 6.2% | [2] 11.6% | [3] 0.85% | [4] 2.65% | [5] 16.5% | [6] 1.7%

c1ccc(-c2cc(-c3ccccc3)c(-c3ccccc3)c(-c3ccccc3)c2)cc1
inactive: [1] 32.1% | [2] 10.1% | [3] 19.4% | [4] 12.4% | [5] -4.1% | [6] 13%

CC(C)(CO)NO
inactive: [1] -13.7% | [2] -6.9% | [3] 3.05% | [4] -0.4% | [5] -14.3% | [6] -5.7%

O=C(CC/[N+]([O-])=C/c1ccccc1)OCc1ccccc1
inactive: [1] 24.9% | [2] 20.8% | [3] 1.3% | [4] 12% | [5] 21.8% | [6] 52.5%

CC1(c2ccc3cccc(F)c3c2)OC(=O)c2ccccc21 (configuration not stated)
inactive: [1] 2% | [2] 1.65% | [3] -2.95% | [4] -68.8% | [5] -4.25% | [6] -12.7%

Cc1ccc(NC(=O)CC2C(=O)Nc3ccccc3S2(=O)=O)c(C)c1 (configuration not stated)
inactive: [1] -24.6% | [2] -24.8% | [3] -6.8% | [4] 20.6% | [5] -2.85% | [6] -10.6%

COc1ccc(/C(Cl)=C(\C=O)c2ccc(Cl)c(Cl)c2)cc1OC
inactive: [1] 28.1% | [2] 11.2% | [3] 27.5% | [4] -34.6% | [5] 0.7% | [6] 43.1%

CCCCC(=O)c1ccc2ccccc2c1O
inactive: [1] 6.9% | [2] -6.35% | [3] 3.9% | [4] -18% | [5] -6.3% | [6] 6.8%

CCCCCCCCCCCCCCC/C=C\C(=O)O
inactive: [1] 15.2% | [2] -5.8% | [3] -3.4% | [4] 10.3% | [5] 9.45% | [6] 1.4%

Nc1ccncn1
inactive: [1] -20.9% | [2] -0.85% | [3] -2.45% | [4] -5% | [5] -4.35% | [6] -13.8%

O=C(/C=C\c1ccccc1)c1ccc(-c2cccc(-c3ccccc3)c2)cc1
inactive: [1] -8.55% | [2] 7.95% | [3] 7.5% | [4] -17.4% | [5] -3.15% | [6] -11.1%

O=C1CN(c2cccc(C(F)(F)F)c2)C(=O)CN1/N=C/c1ccc(O)c(O)c1
inactive: [1] 3.4% | [2] -0.1% | [3] -5.3% | [4] -2.3% | [5] 2.4% | [6] 27.6%

C=CCOC(=O)CC=C
inactive: [1] -8.7% | [2] -3.1% | [3] 4.75% | [4] 6.7% | [5] -11.4% | [6] 5.3%

COC(=O)CC1(C(=O)OC)Nc2ccccc2C(=O)O1 (configuration not stated)
inactive: [1] 2.65% | [2] 21.7% | [3] 18.8% | [4] -11.1% | [5] -11.1% | [6] 2.9%

[N-]=[N+]=CC(=O)CCN1C(=O)c2ccccc2C1=O
inactive: [1] -9.85% | [2] -0.85% | [3] -4.75% | [4] -3.85% | [5] 1.15% | [6] -1.55%

Nc1cc([N+](=O)[O-])ccc1N1C(=O)CCCC1=O
inactive: [1] -15.2% | [2] -4.95% | [3] -10.1% | [4] -5.8% | [5] 5.85% | [6] 12.4%

CCOC(=S)SCC(=O)c1ccc(Br)cc1
inactive: [1] 67% | [3] 66.8% | [4] -7.5% | [5] 55.2%
active: [2] 70.5% | [6] 83.5%

CCN(CC)CCOCC(=O)Nc1ccccc1C
inactive: [1] -17.3% | [2] 4.8% | [3] 4.95% | [4] -37.5% | [5] 22.8% | [6] 26.6%

O=C(O)/C=C\c1cccc([N+](=O)[O-])c1
inactive: [1] 11.9% | [2] -16.4% | [3] 7.4% | [4] 22.3% | [5] 27.6% | [6] -14.8%

COC(=O)n1c(=O)oc2ccc(Br)cc21
active: [1] 99% | [2] 99.1% | [3] 99.4% | [4] 99.4% | [5] 99.5% | [6] 99.2%

CCCCN(CCCC)CCCCCCCCCCCO
inactive: [1] 38.7% | [2] -8.35% | [3] 34.5% | [4] -22.9% | [5] 30.8% | [6] 27.6%

Nc1[nH]c(=S)[nH]c(=S)c1N
inactive: [1] -30.6% | [2] -8.6% | [3] -15.2% | [4] -44.8% | [5] -15.3% | [6] -25.4%

O=c1ccn(/C=C\c2nc3ccccc3[nH]c2=O)c(=S)[nH]1
inactive: [1] -37.8% | [2] -27.3% | [3] -35.9% | [4] 13.7% | [5] -17.5% | [6] -40.4%

CN1CC2=C(C1)C(N(C(=O)c1ccc(-c3ccccc3)cc1)C(=O)c1ccc(-c3ccccc3)cc1)=NCN2
inactive: [1] 11.4% | [2] 3.25% | [3] 16.1% | [4] 10.6% | [5] 0.6% | [6] 21.6%

Cc1ccc(Cl)cc1NC(=O)CCc1ccccc1
inactive: [1] 3.7% | [2] 22.1% | [3] 23.6% | [4] -1.6% | [5] 4.25% | [6] 21.1%

CC(C)C(=O)C(C)(C)CCc1ccccn1
inactive: [1] -23.4% | [2] -24.8% | [3] -28.6% | [4] -15.8% | [5] -12.2% | [6] -8.35%

CC(CO)CCNc1ncnc2c1ncn2CCC#N (configuration not stated)
inactive: [1] -9.3% | [2] 10.1% | [3] -46.5% | [4] -19.9% | [5] 6.95% | [6] -13.4%

C=C1SC(=Nc2ccc(Cl)cc2)N(c2nc(Cl)nc(Cl)n2)C12CCCCC2
inactive: [1] -16.4% | [2] -21.1% | [3] 19.4% | [4] 14% | [5] 10.2% | [6] 20.6%

Cc1cc([N+](=O)[O-])ccc1NC(=O)OC(C)C
inactive: [1] -12.6% | [2] -30.2% | [3] 3.05% | [4] 8.8% | [5] 1.35% | [6] -9.35%

CCCCCCCCCCCCNC(C)C1=C(O)c2ccccc2C(=O)C1=O (configuration not stated)
inactive: [1] 52.6% | [2] 20.3% | [3] 50% | [4] 25.9% | [5] 15% | [6] 44.9%

COc1ccc2c3c([nH]c2c1)[C@H]1C[C@H]2[C@H](C[C@@H](O)[C@H](OC)[C@H]2C(=O)O)CN1CC3
inactive: [1] 26.3% | [2] 21% | [3] -18.9% | [4] 1.85% | [5] 23.6% | [6] 30.4%

CCCCNC(=O)Nc1cccc(C)c1C
inactive: [1] -4.2% | [2] -7.9% | [3] 0.75% | [4] -25.8% | [5] 0.55% | [6] 6.35%

COc1ccc(NC(=O)/C(Cc2nc3ccccc3[nH]c2=O)=N\O)c(OC)c1
inactive: [1] -1.85% | [2] -9.4% | [3] -5.1% | [4] 0.7% | [5] -4.85% | [6] -13.7%

Clc1ccc(C2NC(c3ccccc3)c3c(ccc4ccccc34)O2)cc1Cl (configuration not stated)
active: [1] 86.2% | [2] 92.6% | [3] 92.2% | [4] 88.2% | [5] 90.5% | [6] 92.1%
